Records with an inconclusive call do not appear. The source made the active and inactive calls. The call rests on the fitted dose curve; in most records, active means well fitted curve in the direction sought with a large enough effect; inconclusive means small, poorly fitted or top-dose-only effect, or another doubt; inactive means no such curve, though single readings can be large or run the other way.
Assay: qHTS for Inhibitors of Ubiquitin-specific Protease USP2a Using CHOP2 as the Reporter: K633 Counterscreen (AID 652168)
Conditions: No-enzyme DiUb K48 IQF substrate fluorescence interference, kinetic; series mostly up to 57.5 µM
In short: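 Detection-system control: fluorescence of K48-linked DiUb-4IQF substrate (100 nM as added) tracked over time, Ex 525/Em 598, with pinned compounds and no enzyme, in pH 8 Tris buffer containing beta-mercaptoethanol and 0.05% Chaps.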

Structure (SMILES)	outcome
O=C(Nc1ccc([S+](=O)([O-])Nc2nccs2)cc1)C1CCNCC1	inactive
CCCCCN1CCC(C(=O)Nc2ccc([S+](=O)([O-])Nc3nccs3)cc2)CC1	inactive
O=c1[nH]c(CN2CCOCC2)nc2sc3c(c12)CCCC3	inactive
CCCC1CCC(C(=O)Nc2ccc(S(=O)(=O)Nc3nccs3)cc2)CC1 (stereo not given)	inactive
Cc1ccc(-c2cc(C(=O)N3CC[S+](=O)([O-])CC3)c3ccccc3n2)cc1C	inactive
Cc1ccc(-c2cc(C(=O)O)c3cccc(C)c3n2)cc1C	inactive
O=C(Nc1nc(-c2ccccc2)cs1)c1cccc(NS(=O)(=O)c2nccs2)c1	inactive
Cc1ccc(S(=O)(=O)Nc2cc(F)ccc2C(=O)Nc2nc(-c3ccccc3)cs2)cc1	inactive
O=C(Nc1ccc(S(=O)(=O)Nc2nccs2)cc1)c1cccc2ccccc12	inactive
Clc1nc(CN2CCOCC2)nc2sc3c(c12)CCC3	inactive
Cc1ccc(S(=O)(=O)Nc2cnccc2C(=O)Nc2ccncc2)cc1	inactive
Cc1ccc(-c2cc(C(=O)NCC[S+](=O)([O-])O)c3ccccc3n2)cc1C	inactive
Cc1ccc(S(=O)(=O)NCCC(=O)Nc2nc(-c3ccccc3)cs2)cc1	inactive
O=S(=O)(Nc1nc(CN2CCOCC2)nc2sc3c(c12)CCCC3)c1ccc2ccccc2c1	inactive
O=C(Nc1ccc([S+](=O)([O-])Nc2nccs2)cc1)c1ccccn1	inactive
Cc1cccc(NC(=O)c2cc(-c3ccc(C)c(C)c3)nc3ccccc23)c1	inactive
CCCCc1ccc(C(=O)Nc2ccc(S(=O)(=O)Nc3nccs3)cc2)cc1	inactive
Cc1ccc(S(=O)(=O)Nc2ccccc2C(=O)Nc2nc(-c3ccccc3)cs2)cc1	inactive
Cc1ccc(-c2cc(C(=O)Nc3ccc(-c4nn[nH]n4)cc3)c3ccccc3n2)cc1C	inactive
O=C(Nc1ccc(S(=O)(=O)Nc2nc(-c3ccccc3)cs2)cc1)c1ccc2ccccc2c1	inactive
CC1CCC(C(=O)Nc2ccc([S+](=O)([O-])Nc3nccs3)cc2)CC1 (stereo not given)	inactive
Clc1nc(CN2CCOCC2)nc2sc3c(c12)CCCC3	inactive
Cc1ccc(S(=O)(=O)n2cc(C(=O)Nc3ccc(-c4ccccc4)cc3)c3ccccc32)cc1	inactive
O=c1[nH]c(CN2CCOCC2)nc2sc3c(c12)CCC3	inactive
O=c1[nH]c(CCl)nc2sc3c(c12)CCC3	inactive

Reference: PubChem BioAssay (NCATS)
